# The other results are listed elsewhere or left out. The true hit rate is not given.
# Target: furin, P09958
# Assay: furin cleavage Z-score vs untreated control; higher = more cleavage, active = 3.5 or more, inactive = 1 or less, 8 variable residues between constant flanks
# Experimental: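 Multiplexed peptide-cDNA fusion cleavage assay. 8-mer variable peptides flanked by constant Cys-Ala (N-term) and Ala-Gly-Asn-Ala-Ser-Ala-Ser-Ala (C-term) and conjugated to a cDNA oligonucleotide were bead-immobilised via the N-terminus. They were treated with purified furin at a 1:10 enzyme:substrate ratio in 50 mM HEPES pH 7.5, 1 mM CaCl2, 100 mM NaCl for 7.5, 15 or 30 min. Released cDNA was counted by next-generation sequencing, and log counts versus no-furin controls were lowess-adjusted and converted to robust Z-scores.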
# furin, P09958, sequence (P09958 whole entry): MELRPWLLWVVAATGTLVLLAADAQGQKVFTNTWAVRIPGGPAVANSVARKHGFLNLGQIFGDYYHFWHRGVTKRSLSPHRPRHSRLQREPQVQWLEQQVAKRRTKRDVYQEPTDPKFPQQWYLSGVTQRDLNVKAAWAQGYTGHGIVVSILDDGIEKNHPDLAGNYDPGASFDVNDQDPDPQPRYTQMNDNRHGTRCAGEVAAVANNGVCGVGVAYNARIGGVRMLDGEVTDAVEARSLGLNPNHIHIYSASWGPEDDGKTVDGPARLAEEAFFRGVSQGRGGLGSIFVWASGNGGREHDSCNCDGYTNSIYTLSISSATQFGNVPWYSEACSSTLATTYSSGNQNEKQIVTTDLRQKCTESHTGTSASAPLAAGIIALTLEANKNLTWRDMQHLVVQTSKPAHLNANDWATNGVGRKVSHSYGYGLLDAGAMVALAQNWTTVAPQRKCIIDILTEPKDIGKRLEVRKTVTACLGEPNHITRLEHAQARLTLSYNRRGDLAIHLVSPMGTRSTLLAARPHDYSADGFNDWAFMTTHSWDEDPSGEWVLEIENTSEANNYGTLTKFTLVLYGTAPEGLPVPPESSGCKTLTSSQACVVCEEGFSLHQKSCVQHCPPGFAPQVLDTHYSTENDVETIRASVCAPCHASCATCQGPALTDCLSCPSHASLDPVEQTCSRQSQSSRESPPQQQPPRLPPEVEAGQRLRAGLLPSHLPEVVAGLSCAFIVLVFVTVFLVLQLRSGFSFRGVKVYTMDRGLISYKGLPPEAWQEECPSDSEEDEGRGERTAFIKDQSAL
Sequence,furin cleavage Z-score (7.5 min),furin cleavage Z-score (15 min),furin cleavage Z-score (30 min)
CALLLALPQRAGNASASA [HC560],-0.644 (inactive),-0.224 (inactive),-1.36 (inactive)
CAEVRTSTWVAGNASASA [HC2193],0.577 (inactive),-0.283 (inactive),2.14
CAIDVVCCSMAGNASASA [HC2104],-0.251 (inactive),0.23 (inactive),1.61
CATTHCSGSWAGNASASA [HC1875],-0.832 (inactive),-0.00567 (inactive),-1.4 (inactive)
CAPCAAEEQKAGNASASA [HC1377],0.0863 (inactive),-1.23 (inactive),0.435 (inactive)
CARKKRFVSSAGNASASA [FS-2213],9.34 (active),10.7 (active),11.2 (active)
CARKKRQLYSAGNASASA [FS-2967],7.88 (active),8.76 (active),9.63 (active)
CARNGRWEESAGNASASA [FS-3005],-0.164 (inactive),-0.44 (inactive),0.183 (inactive)
CARKKRLKESAGNASASA [FS-2343],0.749 (inactive),2.21,1.93
CARKKRRRESAGNASASA [FS-1903],4.55 (active),6.12 (active),4.85 (active)
CASIVYEAADAGNASASA [HC266],0.365 (inactive),0.0281 (inactive),0.406 (inactive)
CASVGLGKVLAGNASASA [HC1081],0.567 (inactive),0.113 (inactive),1.61

# From the supplement of paper PMC3545927
